From PubChem BioAssay AID1159580 (chemical genetic matrix, 2015)
Several values for one entry are separate records, joined by “and”; a condition that tells them apart may be missing. Equal entries are not always repeated. Hit rate of the full screen: of about 5,500 compounds, about 2,000 (36%) were called active. Another 18% or so got no clear call; they are omitted. Rule as the data show it: active = normalized growth mostly below about 0.91 (no sharp cut-off); inconclusive = no clear call, values can overlap the other calls; inactive = mostly above about 0.92. Some of the results follow.

Assay: chemical genetic growth profiling, strain panel (AID 1159580);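 also: tested at 20 µM; growth read once vehicle control cultures reached saturation at 30 °C; 1 = growth at the plate median or of vehicle wells; lower values mean less growth of the strain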
Details: S. cerevisiae deletion strains, growth OD

Measured: normalized growth

COc1cc2ccc(=O)oc2cc1O
inactive: locus YAL013W, strain DEP1, active compounds read low 1.03 | locus YAL021C, strain ccr4, active compounds read low 0.958 | locus YAL026C, strain drs2, active compounds read low 0.968 | locus YAL030W, strain snc1, active compounds read low 0.977 | locus YBL061C, strain skt5, active compounds read low 0.965 | locus YBR009C, strain hhf1, active compounds read low 1.01 | locus YBR021W, strain FUR4, active compounds read low 0.985 | locus YBR023C, strain chs3, active compounds read low 0.958 | locus YBR171W, strain sec66, active compounds read low 0.984 | locus YBR229C, strain ROT2, active compounds read low 0.946 | locus YBR231C, strain swc5, active compounds read low 0.966 | locus YBR279W, strain paf1, active compounds read low 0.96 | locus YCL011C, strain gbp2, active compounds read low 0.946 | locus YCL016C, strain dcc1, active compounds read low 0.94 | locus YCL029C, strain bik1, active compounds read low 0.979 | locus YCL069W, strain vba3, active compounds read low 0.98 | locus YCR088W, strain abp1, active compounds read low 0.985 | locus YDL005C, strain med2, active compounds read low 0.992 | locus YDL035C, strain GPR1, active compounds read low 0.97 | locus YDL040C, strain nat1, active compounds read low 0.973 | locus YDL074C, strain BRE1, active compounds read low 1.04 | locus YDL101C, strain DUN1, active compounds read low 0.999 | locus YDL185W, strain tfp1, active compounds read low 0.974 | locus YDL192W, strain arf1, active compounds read low 1 | locus YDR001C, strain nth1, active compounds read low 0.976 | locus YDR069C, strain doa4, active compounds read low 0.995 | locus YDR101C, strain arx1, active compounds read low 0.987 | locus YDR137W, strain rgp1, active compounds read low 1 | locus YDR150W, strain NUM1, active compounds read low 1 | locus YDR159W, strain sac3, active compounds read low 0.941 | locus YDR162C, strain NBP2, active compounds read low 0.953 | locus YDR195W, strain ref2 0.994 | locus YDR297W, strain sur2, active compounds read low 0.99 | locus YDR318W, strain mcm21, active compounds read low 0.992 | locus YDR334W, strain swr1, active compounds read low 0.959 | locus YDR335W, strain msn5, active compounds read low 0.96 | locus YDR388W, active compounds read low 1 | locus YDR392W, strain spt3, active compounds read low 0.883 | locus YDR502C, strain sam2, active compounds read low 0.999 | locus YEL003W, strain gim4, active compounds read low 0.987 | locus YEL037C, strain rad23, active compounds read low 0.974 | locus YEL061C, strain CIN8 (second series), active compounds read low 0.977 | locus YEL061C, strain CIN8, active compounds read low 0.987 | locus YER015W, strain faa2, active compounds read low 0.967 | locus YER016W, strain bim1, active compounds read low 0.949 | locus YER110C, active compounds read low 1.01 | locus YER111C, strain swi4, active compounds read low 0.967 | locus YER155C, strain BEM2 (second series), active compounds read low 1.01 | locus YER155C, strain BEM2, active compounds read low 1 | locus YER167W, strain BCK2, active compounds read low 0.984 | locus YFR010W, strain ubp6, active compounds read low 0.996 | locus YGL078C, strain dbp3, active compounds read low 1 | locus YGL086W, strain mad1, active compounds read low 0.998 | locus YGL167C, strain pmr1, active compounds read low 0.978 | locus YGL173C, strain kem1, active compounds read low 1.02 | locus YGL227W, strain vid30, active compounds read low 0.975 | locus YGL240W, strain doc1, active compounds read low 1 | locus YGL248W, strain PDE1, active compounds read low 0.998 | locus YGL253W, strain hxk2, active compounds read low 0.939 | locus YGR078C, strain PAC10, active compounds read low 1.02 | locus YGR135W, strain pre9, active compounds read low 1 | locus YGR252W, strain gcn5, active compounds read low 1 | locus YHR013C, strain ard1, active compounds read low 0.916 | locus YHR027C, strain rpn1, active compounds read low 0.968 | locus YHR030C, strain SLT2, active compounds read low 0.987 and 0.966 | locus YHR079C, strain IRE1 (second series), active compounds read low 1.01 | locus YHR079C, strain IRE1, active compounds read low 0.976 | locus YHR094C, strain hxt1, active compounds read low 0.992 | locus YHR129C, strain ARP1, active compounds read low 0.994 | locus YHR142W, strain chs7, active compounds read low 0.914 | locus YHR200W, strain rpn10, active compounds read low 0.991 | locus YIL066C, strain RNR3, active compounds read low 0.935 | locus YIL073C, strain SPO22, active compounds read low 1.01 | locus YIL125W, strain kgd1, active compounds read low 1 | locus YIR030C, strain dcg1, active compounds read low 0.996 | locus YJL092W, strain hpr5, active compounds read low 0.968 | locus YJL095W, strain BCK1 (second series), active compounds read low 0.987 | locus YJL095W, strain BCK1, active compounds read low 1.02 and 1.01 | locus YJL115W, strain asf1, active compounds read low 0.952 | locus YJL129C, strain trk1, active compounds read low 0.929 | locus YJL134W, strain LCB3, active compounds read low 0.982 | locus YJL154C, strain vps35, active compounds read low 0.973 | locus YJL164C, strain tpk1, active compounds read low 0.979 | locus YJL166W, strain qcr8, active compounds read low 1 | locus YJL168C, strain set2, active compounds read low 0.995 | locus YJL187C, strain SWE1 (second series), active compounds read low 1.03 | locus YJR043C, strain POL32, active compounds read low 0.954 | locus YJR066W, strain TOR1, active compounds read low 0.929 | locus YKL009W, strain mrt4, active compounds read low 1 | locus YKL068W, active compounds read low 0.992 | locus YKL085W, strain MDH1 (second series), active compounds read low 0.995 | locus YKL085W, strain MDH1, active compounds read low 0.995 | locus YKL160W, strain elf1, active compounds read low 0.931 | locus YKR001C, strain vps1, active compounds read low 0.987 | locus YKR026C, strain gcn3, active compounds read low 0.983 | locus YKR091W, strain srl3, active compounds read low 0.963 | locus YLL001W, strain dnm1, active compounds read low 1 | locus YLL026W, active compounds read low 0.971 | locus YLL041C, strain sdh2, active compounds read low 0.999 | locus YLR027C, strain aat2, active compounds read low 0.989 | locus YLR039C, strain RIC1, active compounds read low 0.971 | locus YLR058C, strain SHM2, active compounds read low 0.988 | locus YLR102C, strain apc9, active compounds read low 1 | locus YLR113W, strain HOG1, active compounds read low 1.04 | locus YLR221C, strain rsa3, active compounds read low 1.03 | locus YLR258W, strain gsy2, active compounds read low 0.95 | locus YLR262C, strain YPT6 (second series), active compounds read low 0.982 | locus YLR262C, strain YPT6, active compounds read low 0.969 | locus YLR268W, strain sec22, active compounds read low 1.01 | locus YLR320W, strain mms22, active compounds read low 1.01 | locus YLR330W, strain CHS5, active compounds read low 0.988 | locus YLR342W, strain FKS1 (second series), active compounds read low 0.988 | locus YLR342W, strain FKS1, active compounds read low 0.973 | locus YLR357W, strain rsc2, active compounds read low 0.947 | locus YLR370C, strain arc18, active compounds read low 0.964 | locus YLR371W, strain rom2, active compounds read low 0.994 | locus YLR384C, strain iki3, active compounds read low 0.941 | locus YLR418C, strain cdc73, active compounds read low 1 | locus YML016C, strain PPZ1, active compounds read low 0.986 | locus YML032C, strain rad52, active compounds read low 0.986 | locus YML120C, strain ndi1, active compounds read low 1 | locus YML124C, strain tub3, active compounds read low 1.01 | locus YMR058W, strain fet3, active compounds read low 0.971 | locus YMR078C, strain ctf18, active compounds read low 1 | locus YMR125W, strain sto1, active compounds read low 0.97 | locus YMR129W, active compounds read low 0.976 | locus YMR205C, strain PFK2, active compounds read low 1 | locus YMR223W, strain ubp8, active compounds read low 0.997 | locus YMR231W, strain pep5, active compounds read low 0.992 | locus YMR307W, strain GAS1, active compounds read low 0.904 | locus YNL067W, strain RPL9B, active compounds read low 1.06 | locus YNL071W, strain lat1, active compounds read low 0.986 | locus YNL183C, strain NPR1, active compounds read low 0.975 | locus YNL209W, strain ssb2, active compounds read low 0.968 | locus YNL233W, strain BNI4, active compounds read low 1.07 | locus YNL248C, strain rpa49, active compounds read low 0.903 | locus YNL250W, strain rad50, active compounds read low 1.01 | locus YNL271C, strain bni1, active compounds read low 0.994 | locus YNL298W, strain CLA4, active compounds read low 0.994 | locus YNL307C, strain MCK1, active compounds read low 1 | locus YNL322C, strain KRE1 (second series), active compounds read low 0.948 | locus YNR049C, strain mso1, active compounds read low 0.955 | locus YNR052C, strain pop2, active compounds read low 1.03 | locus YOL012C, strain htz1 0.802 | locus YOL147C, strain pex11, active compounds read low 0.999 | locus YOR001W, strain rrp6, active compounds read low 1.03 | locus YOR061W, strain CKA2, active compounds read low 0.975 | locus YOR069W, strain VPS5, active compounds read low 0.987 | locus YOR070C, strain gyp1, active compounds read low 0.975 | locus YOR080W, strain dia2, active compounds read low 0.967 | locus YOR083W, strain WHI5, active compounds read low 0.896 | locus YOR106W, strain vam3, active compounds read low 0.923 | locus YOR136W, strain idh2, active compounds read low 0.998 | locus YOR144C, strain elg1, active compounds read low 1 | locus YOR184W, strain ser1, active compounds read low 0.995 | locus YOR231W, strain MKK1, active compounds read low 0.976 | locus YOR265W, strain rbl2, active compounds read low 0.97 | locus YOR270C, strain vph1, active compounds read low 0.923 | locus YOR290C, strain snf2, active compounds read low 0.929 | locus YOR316C, strain cot1, active compounds read low 0.994 | locus YPL051W, strain arl3, active compounds read low 0.963 | locus YPL078C, strain atp4, active compounds read low 0.939 | locus YPL106C, strain sse1, active compounds read low 0.899 | locus YPL240C, strain hsp82, active compounds read low 0.987 | locus YPL241C, strain CIN2, active compounds read low 0.997 | locus YPL256C, strain CLN2, active compounds read low 1.01 | locus YPR119W, strain clb2, active compounds read low 0.995 | locus YPR141C, strain kar3, active compounds read low 0.989 | locus YPR163C, strain tif3, active compounds read low 0.989 | locus YPR167C, strain met16, active compounds read low 0.997 | strain wtn01, active compounds read low 1.01
